From PubChem BioAssay (EPA / NIEHS)
Results filed as inconclusive are left out. Calls of active or inactive are those of the source. Rule for the calls: active = hit-call score of the fitted dose curve at least 0.9, where 1 is the maximum; inconclusive = response in the unintended direction; inactive = score below 0.9.

How the values were obtained:
[1] = molecular target: human Vascular Endothelial Growth Factor Receptor 2 (VEGFR2), KDR (gene 3791) (UniProt P35968); assay: NVS_ENZ_hVEGFR2: NovaScreen (NVS) Enzymatic Assay for human Vascular Endothelial Growth Factor Receptor 2 (VEGFR2) (AID 2283230)
Chain of human Vascular Endothelial Growth Factor Receptor 2 (VEGFR2), KDR (gene 3791) (P35968 whole entry, looked up): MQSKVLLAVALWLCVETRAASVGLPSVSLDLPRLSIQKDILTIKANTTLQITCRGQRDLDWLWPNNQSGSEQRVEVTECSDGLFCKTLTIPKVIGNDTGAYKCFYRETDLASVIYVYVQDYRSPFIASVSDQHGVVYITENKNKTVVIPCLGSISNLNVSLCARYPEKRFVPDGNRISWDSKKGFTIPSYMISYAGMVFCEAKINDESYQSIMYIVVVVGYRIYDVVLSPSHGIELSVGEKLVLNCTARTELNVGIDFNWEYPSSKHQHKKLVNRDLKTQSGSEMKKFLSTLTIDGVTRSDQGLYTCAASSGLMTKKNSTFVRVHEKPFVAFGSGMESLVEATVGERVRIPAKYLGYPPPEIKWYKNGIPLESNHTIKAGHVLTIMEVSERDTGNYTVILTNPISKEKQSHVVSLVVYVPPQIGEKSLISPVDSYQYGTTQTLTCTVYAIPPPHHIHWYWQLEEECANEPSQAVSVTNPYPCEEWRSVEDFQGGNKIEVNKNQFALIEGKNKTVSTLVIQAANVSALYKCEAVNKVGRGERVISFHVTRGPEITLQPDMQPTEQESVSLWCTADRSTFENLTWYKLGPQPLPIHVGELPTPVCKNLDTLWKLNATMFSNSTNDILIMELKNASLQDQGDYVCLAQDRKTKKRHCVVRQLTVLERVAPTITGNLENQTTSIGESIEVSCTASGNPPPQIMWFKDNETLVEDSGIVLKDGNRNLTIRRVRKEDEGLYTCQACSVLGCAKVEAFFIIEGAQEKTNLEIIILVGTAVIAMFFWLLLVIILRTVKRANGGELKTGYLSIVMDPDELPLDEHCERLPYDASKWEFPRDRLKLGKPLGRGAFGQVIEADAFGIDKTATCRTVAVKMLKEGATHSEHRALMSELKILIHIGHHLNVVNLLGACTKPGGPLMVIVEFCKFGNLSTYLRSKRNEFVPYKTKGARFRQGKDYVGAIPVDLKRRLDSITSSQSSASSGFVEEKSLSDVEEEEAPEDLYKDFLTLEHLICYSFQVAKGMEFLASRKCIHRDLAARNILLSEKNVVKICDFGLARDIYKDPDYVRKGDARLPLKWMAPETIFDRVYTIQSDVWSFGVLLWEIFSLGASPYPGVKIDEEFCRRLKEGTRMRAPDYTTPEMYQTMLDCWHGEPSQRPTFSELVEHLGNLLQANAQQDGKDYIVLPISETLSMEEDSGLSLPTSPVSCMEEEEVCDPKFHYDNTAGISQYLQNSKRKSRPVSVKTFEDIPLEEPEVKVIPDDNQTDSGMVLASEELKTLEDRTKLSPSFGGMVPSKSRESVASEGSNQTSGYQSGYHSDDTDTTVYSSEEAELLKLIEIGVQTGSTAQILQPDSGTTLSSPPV
Procedure, shortened: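 Cell-free recombinant VEGFR2 kinase, fluorescent substrate with electrophoretic mobility-shift separation; read 1 h after dosing. Screened at 25 uM in duplicate, hits to concentration-response up to 50 uM; loss-of-signal versus DMSO.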

[2] = molecular target: rat Adenylate Cyclase, Forskolin Stimulated, Adcy5 (gene 64532) (UniProt Q04400); assay: NVS_ENZ_rACFSKBinding: NovaScreen (NVS) Enzymatic Assay for rat Adenylate Cyclase, Forskolin Stimulated (AID 2283232)
Procedure, shortened: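 Rat forebrain membrane preparation, cell-free, read 1 h after dosing by filter-based scintillation counting. Primary screen in duplicate at 25 uM; actives (e.g. ≥30% inhibition) rerun in concentration-response up to 50 uM; fit versus DMSO.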

[3] = tested on: bovine Angiotensin II Receptor Type 2 (AT2), gene 407157; assay: NVS_GPCR_bAT2: NovaScreen (NVS) G Protein-Coupled Receptor Assay for bovine Angiotensin II Receptor Type 2 (AT2) (AID 2283240)
Procedure, shortened: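 Radioligand displacement on bovine cerebellar membranes, 1 hour incubation, filter-based scintillation counting; loss of signal vs DMSO. Duplicate single-point screen at 25 uM, then concentration-response to 50 uM maximum.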

[4] = molecular target: bovine Dopamine Receptor (DR), Non-selective Binding, DRD1 (gene 281125) (UniProt Q95136); assay: NVS_GPCR_bDR_NonSelective: NovaScreen (NVS) G Protein-Coupled Receptor Assay for bovine Dopamine Receptor (DR), Non-selective Binding (AID 2283241)
Chain of bovine Dopamine Receptor (DR), Non-selective Binding, DRD1 (gene 281125) (Q95136 whole entry, looked up): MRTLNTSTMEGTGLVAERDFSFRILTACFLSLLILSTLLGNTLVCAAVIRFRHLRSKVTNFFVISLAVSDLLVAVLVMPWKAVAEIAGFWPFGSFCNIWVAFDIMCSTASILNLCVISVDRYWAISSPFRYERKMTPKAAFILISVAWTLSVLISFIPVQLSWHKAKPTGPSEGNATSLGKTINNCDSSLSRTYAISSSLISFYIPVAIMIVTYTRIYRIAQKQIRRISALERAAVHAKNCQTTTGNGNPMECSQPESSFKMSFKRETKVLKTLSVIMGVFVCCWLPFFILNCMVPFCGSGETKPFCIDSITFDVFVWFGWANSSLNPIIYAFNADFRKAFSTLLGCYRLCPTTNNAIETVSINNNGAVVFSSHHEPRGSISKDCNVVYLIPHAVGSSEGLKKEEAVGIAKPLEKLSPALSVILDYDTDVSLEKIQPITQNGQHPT
Procedure, shortened: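 Bovine striatal membranes; radioligand displacement read by filtration and scintillation counting 1 h after dosing, loss of signal vs DMSO. Screened in duplicate at 25 uM, then concentration-response for hits.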

[5] = NVS_GPCR_bNPY_NonSelective: NovaScreen (NVS) G Protein-Coupled Receptor Assay for bovine Neuropeptide Y (NPY) Receptor, Non-selective Binding (AID 2283245)
Procedure, shortened: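 Bovine hippocampal membranes incubated 1 hour with radioligand and test chemical. Bound ligand measured by filter-based scintillation counting. Single-concentration screen at 25 uM in duplicate, then concentration-response up to 50 uM.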

[6] = tested on: guinea pig Leukotriene B4 Receptor (LTB4), gene 100379538; assay: NVS_GPCR_gLTB4: NovaScreen (NVS) G Protein-Coupled Receptor Assay for guinea pig Leukotriene B4 Receptor (LTB4) (AID 2283247)
Procedure, shortened: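 Radioligand displacement on guinea pig spleen membranes, filter-based scintillation counting 2 h after dosing. Primary duplicate single point at 25 uM; hits over threshold (e.g. 30% inhibition) run in concentration-response up to 50 uM, DMSO baseline.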

[7] = molecular target: guinea pig Leukotriene D4 Receptor (LTD4), CYSLTR1 (gene 100135514) (UniProt Q2NNR5); assay: NVS_GPCR_gLTD4: NovaScreen (NVS) G Protein-Coupled Receptor Assay for guinea pig Leukotriene D4 Receptor (LTD4) (AID 2283248)
Chain of guinea pig Leukotriene D4 Receptor (LTD4), CYSLTR1 (gene 100135514) (Q2NNR5 whole entry, looked up): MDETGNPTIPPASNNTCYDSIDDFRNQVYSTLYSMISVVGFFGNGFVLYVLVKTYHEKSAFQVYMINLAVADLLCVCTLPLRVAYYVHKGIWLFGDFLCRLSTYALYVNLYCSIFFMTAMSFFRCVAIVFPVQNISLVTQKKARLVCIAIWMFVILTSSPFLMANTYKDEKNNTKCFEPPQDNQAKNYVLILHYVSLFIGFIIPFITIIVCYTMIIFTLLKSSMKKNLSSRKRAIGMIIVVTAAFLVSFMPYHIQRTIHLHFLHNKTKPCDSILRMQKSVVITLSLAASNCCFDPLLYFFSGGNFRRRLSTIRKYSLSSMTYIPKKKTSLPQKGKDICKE
Procedure, shortened: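 Radioligand displacement on guinea pig lung membranes, 1 h incubation, filtration and scintillation counting; DMSO as negative control. Duplicate 25 uM primary screen, then singleton concentration-response up to 50 uM.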

[8] = molecular target: human Serotonin, 5-Hydroxytryptamine Receptor 2A (5HT2A), HTR2A (gene 3356) (UniProt P28223); assay: NVS_GPCR_h5HT2A: NovaScreen (NVS) G Protein-Coupled Receptor Assay for human Serotonin, 5-Hydroxytryptamine Receptor 2A (5HT2A) (AID 2283249)
Chain of human Serotonin, 5-Hydroxytryptamine Receptor 2A (5HT2A), HTR2A (gene 3356) (P28223 whole entry, looked up): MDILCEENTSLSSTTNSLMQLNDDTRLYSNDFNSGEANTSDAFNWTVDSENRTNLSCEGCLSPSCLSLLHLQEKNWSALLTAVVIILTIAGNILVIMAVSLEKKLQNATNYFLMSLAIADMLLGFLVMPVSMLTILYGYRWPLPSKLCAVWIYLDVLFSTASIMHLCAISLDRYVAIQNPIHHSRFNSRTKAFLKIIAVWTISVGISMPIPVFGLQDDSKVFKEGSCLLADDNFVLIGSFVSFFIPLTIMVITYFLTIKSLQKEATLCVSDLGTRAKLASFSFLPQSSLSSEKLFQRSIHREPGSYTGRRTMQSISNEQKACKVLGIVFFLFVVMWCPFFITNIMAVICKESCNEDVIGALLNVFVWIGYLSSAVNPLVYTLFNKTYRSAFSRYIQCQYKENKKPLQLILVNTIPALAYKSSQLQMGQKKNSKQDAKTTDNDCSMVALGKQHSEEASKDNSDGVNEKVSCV
Procedure, shortened: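 Human cortex membranes, cell-free radioligand binding; filter-based scintillation read 1.5 h after dosing. Duplicate screen at 25 uM first; displacement of specific binding (loss of signal) versus DMSO.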

[9] = tested on: guinea pig Muscarinic, Peripheral (Mperiperal) Receptor, Non-selective Binding, gene 100379235; assay: NVS_GPCR_gMPeripheral_NonSelective: NovaScreen (NVS) G Protein-Coupled Receptor Assay for guinea pig Muscarinic, Peripheral (Mperiperal) Receptor, Non-selective Binding (AID 2283250)
Procedure, shortened: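 Guinea pig bladder membranes, radioligand binding read 1 h after dosing by filter scintillation counting; loss of signal vs DMSO. Primary duplicate screen at 25 uM, then concentration-response up to 50 uM.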

[10] = molecular target: human Serotonin, 5-Hydroxytryptamine Receptor 5A (5HT5A), HTR5A (gene 3361) (UniProt P47898); assay: NVS_GPCR_h5HT5A: NovaScreen (NVS) G Protein-Coupled Receptor Assay for human Serotonin, 5-Hydroxytryptamine Receptor 5A (5HT5A) (AID 2283251)
Chain of human Serotonin, 5-Hydroxytryptamine Receptor 5A (5HT5A), HTR5A (gene 3361) (P47898 whole entry, looked up): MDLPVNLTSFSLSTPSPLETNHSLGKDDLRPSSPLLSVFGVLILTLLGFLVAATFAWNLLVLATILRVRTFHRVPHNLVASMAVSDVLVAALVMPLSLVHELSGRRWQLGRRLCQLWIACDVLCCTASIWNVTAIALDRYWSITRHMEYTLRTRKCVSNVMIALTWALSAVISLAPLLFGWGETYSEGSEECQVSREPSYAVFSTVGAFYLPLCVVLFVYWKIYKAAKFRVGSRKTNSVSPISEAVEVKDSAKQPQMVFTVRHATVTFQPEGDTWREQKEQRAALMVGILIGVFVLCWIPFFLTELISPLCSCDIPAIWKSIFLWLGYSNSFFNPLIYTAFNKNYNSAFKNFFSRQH
Procedure, shortened: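 Cell-free radioligand displacement binding on HEK293-derived membrane protein, 1 h incubation, filter-based scintillation counting. Primary screen in duplicate at 25 uM, actives followed in concentration series; loss of signal fitted versus DMSO.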

[11] = molecular target: rat Acetylcholinesterase (AChE), Ache (gene 83817) (UniProt P37136); assay: NVS_ENZ_rAChE: NovaScreen (NVS) Enzymatic Assay for rat Acetylcholinesterase (AChE) (AID 2283233)
Chain of rat Acetylcholinesterase (AChE), Ache (gene 83817) (P37136 whole entry, looked up): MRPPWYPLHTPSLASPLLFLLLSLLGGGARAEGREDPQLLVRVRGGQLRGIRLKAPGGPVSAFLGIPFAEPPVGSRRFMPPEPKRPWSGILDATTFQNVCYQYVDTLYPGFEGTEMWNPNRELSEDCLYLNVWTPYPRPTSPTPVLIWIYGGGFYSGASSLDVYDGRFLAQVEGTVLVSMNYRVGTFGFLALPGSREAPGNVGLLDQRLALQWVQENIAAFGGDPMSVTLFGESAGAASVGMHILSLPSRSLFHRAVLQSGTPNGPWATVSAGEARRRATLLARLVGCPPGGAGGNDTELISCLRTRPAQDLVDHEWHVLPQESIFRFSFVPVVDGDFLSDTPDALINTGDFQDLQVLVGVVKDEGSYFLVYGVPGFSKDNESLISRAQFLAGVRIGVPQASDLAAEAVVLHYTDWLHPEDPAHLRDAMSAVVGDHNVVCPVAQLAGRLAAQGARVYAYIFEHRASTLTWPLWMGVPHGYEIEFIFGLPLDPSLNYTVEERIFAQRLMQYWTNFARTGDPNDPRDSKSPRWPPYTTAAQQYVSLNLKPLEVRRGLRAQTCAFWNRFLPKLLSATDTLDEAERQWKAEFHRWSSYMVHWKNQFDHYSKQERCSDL
Procedure, shortened: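 Rat brain membrane acetylcholinesterase activity measured colorimetrically 0.33 h after compound addition, loss of signal relative to DMSO. Primary screen in duplicate at 25 uM; actives re-run as concentration-response with 50 uM top concentration.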

[12] = molecular target: Adenosine receptor A1 (Bos taurus) (UniProt P28190); assay: NVS_GPCR_bAdoR_NonSelective: NovaScreen (NVS) G Protein-Coupled Receptor Assay for bovine Adenosine Receptor (AdoR), Non-selective Binding (AID 2283244)
Chain of Adenosine receptor A1 (Bos taurus) (P28190 whole entry, looked up): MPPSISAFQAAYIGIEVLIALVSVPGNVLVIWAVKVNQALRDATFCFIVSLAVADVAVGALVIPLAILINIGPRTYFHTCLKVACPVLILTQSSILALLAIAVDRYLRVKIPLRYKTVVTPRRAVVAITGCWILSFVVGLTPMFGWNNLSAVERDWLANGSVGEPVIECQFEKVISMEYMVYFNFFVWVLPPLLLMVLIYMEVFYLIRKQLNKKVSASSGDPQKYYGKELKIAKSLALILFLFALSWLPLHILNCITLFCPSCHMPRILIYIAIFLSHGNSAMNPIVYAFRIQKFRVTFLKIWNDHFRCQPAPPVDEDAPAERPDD
Procedure, shortened: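 Bovine striatal membranes, radioligand displacement binding, 1 h after dosing, filter-based scintillation counting. Screened in duplicate at 25 uM, then concentration-response up to 50 uM; loss of specific binding relative to DMSO.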

[13] = tested on: rat Monoamine Oxidase, MAO-A, Central (MAOAC), gene 29253; assay: NVS_ENZ_rMAOAC: NovaScreen (NVS) Enzymatic Assay for rat Monoamine Oxidase, MAO-A, Central (MAOAC) (AID 2283243);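 note: potency refers to inhibition seen as signal drop below DMSO baseline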
Procedure, shortened: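 Rat brain tissue extract served as the cell-free enzyme source; activity was measured by radiometric scintillation counting 1.5 hours after compound addition. Loss of signal relative to DMSO baseline indicated inhibition; primary screen at 25 uM in duplicate.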

[14] = molecular target: rat Catechol-O-Methyl Transferase (COMT), Comt (gene 24267) (UniProt P22734); assay: NVS_ENZ_rCOMT: NovaScreen (NVS) Enzymatic Assay for rat Catechol-O-Methyl Transferase (COMT) (AID 2283235)
Chain of rat Catechol-O-Methyl Transferase (COMT), Comt (gene 24267) (P22734 whole entry, looked up): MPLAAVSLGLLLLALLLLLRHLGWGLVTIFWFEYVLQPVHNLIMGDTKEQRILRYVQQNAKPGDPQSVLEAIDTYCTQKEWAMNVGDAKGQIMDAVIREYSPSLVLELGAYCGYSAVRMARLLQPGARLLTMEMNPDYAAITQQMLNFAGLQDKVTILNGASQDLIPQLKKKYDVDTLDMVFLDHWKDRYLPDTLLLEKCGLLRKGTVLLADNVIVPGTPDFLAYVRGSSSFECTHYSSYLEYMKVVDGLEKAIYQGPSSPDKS
Procedure, shortened: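 Cell-free enzyme activity with protein extracted from rat dorsal striatum, measured by HPLC with absorbance detection. Compounds screened at 25 uM in duplicate; actives then run in concentration-response up to 50 uM, loss of signal versus DMSO.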

[15] = tested on: rat Monoamine Oxidase, MAO-A, Peripheral (MAOAP), gene 29253; assay: NVS_ENZ_rMAOAP: NovaScreen (NVS) Enzymatic Assay for rat Monoamine Oxidase, MAO-A, Peripheral (MAOAP) (AID 2283237)
Procedure, shortened: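 Rat liver mitochondrial membranes served as the MAO-A source, with enzyme activity measured by radiometric scintillation counting 1.17 hours after dosing. Loss of signal was fitted against DMSO; primary screen used 25 uM in duplicate, follow-up used concentration series.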

[16] = molecular target: rat Monoamine Oxidase, MAO-B, Central (MAOBC), Maob (gene 25750) (UniProt P19643); assay: NVS_ENZ_rMAOBC: NovaScreen (NVS) Enzymatic Assay for rat Monoamine Oxidase, MAO-B, Central (MAOBC) (AID 2283238)
Chain of rat Monoamine Oxidase, MAO-B, Central (MAOBC), Maob (gene 25750) (P19643 whole entry, looked up): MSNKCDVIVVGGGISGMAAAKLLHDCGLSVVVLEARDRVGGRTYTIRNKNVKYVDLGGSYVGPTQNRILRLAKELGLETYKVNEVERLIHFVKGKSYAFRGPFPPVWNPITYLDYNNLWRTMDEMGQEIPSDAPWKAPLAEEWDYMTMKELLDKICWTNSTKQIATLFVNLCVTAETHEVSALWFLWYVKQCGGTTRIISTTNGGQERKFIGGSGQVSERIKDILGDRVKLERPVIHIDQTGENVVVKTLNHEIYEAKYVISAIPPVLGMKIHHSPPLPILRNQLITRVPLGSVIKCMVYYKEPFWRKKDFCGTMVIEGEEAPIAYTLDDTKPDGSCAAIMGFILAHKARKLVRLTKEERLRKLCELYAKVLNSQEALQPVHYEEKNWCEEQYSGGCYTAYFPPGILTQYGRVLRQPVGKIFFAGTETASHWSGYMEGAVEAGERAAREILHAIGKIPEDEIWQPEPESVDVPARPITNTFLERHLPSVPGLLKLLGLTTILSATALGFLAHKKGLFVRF
Procedure, shortened: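 MAO-B activity in rat brain tissue preparation, cell-free, measured radiometrically by scintillation counting 1.17 h after dosing. Screened in duplicate at 25 uM; actives then in concentration-response up to 50 uM. Loss of signal versus DMSO scored.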

[17] = molecular target: rat Monoamine Oxidase, MAO-B, Peripheral (MAOBP), Maob (gene 25750) (UniProt P19643); assay: NVS_ENZ_rMAOBP: NovaScreen (NVS) Enzymatic Assay for rat Monoamine Oxidase, MAO-B, Peripheral (MAOBP) (AID 2283242)
Chain of rat Monoamine Oxidase, MAO-B, Peripheral (MAOBP), Maob (gene 25750) (P19643 whole entry, looked up): as above

CC(C)(OOC(C)(C)c1ccccc1)c1ccccc1
outcome [1]: inactive

CCC[CH2][Sn]([Cl])([CH2]CCC)[CH2]CCC
AC50 [2]: 41 µM (active)
AC50 [3]: 18.2 µM (active)
AC50 [4]: 9.14 µM (active)
AC50 [5]: 3.07 µM (active)
AC50 [6]: 15.8 µM (active)
AC50 [7]: 1.86 µM (active)
AC50 [8]: 32.6 µM (active)
AC50 [9]: 9.81 µM (active)
AC50 [10]: 2.07 µM (active)

Cc1cccc(N)c1N
outcome [11]: inactive

CCNS(=O)(=O)C(F)(F)C(F)(F)C(F)(F)C(F)(F)C(F)(F)C(F)(F)C(F)(F)C(F)(F)F
outcome [1]: inactive

COC(=O)Nc1nc2ccccc2[nH]1
outcome [1]: inactive

Clc1ccc(C(c2ccc(Cl)cc2)C(Cl)(Cl)Cl)cc1
outcome [1]: inactive

CS(=O)(=O)NC(=O)c1cc(Oc2ccc(C(F)(F)F)cc2Cl)ccc1[N+](=O)[O-]
outcome [12]: inactive

CN(C)C(=O)Nc1ccc(Cl)cc1
outcome [11]: inactive
AC50 [13]: 25 µM (active)

CCCCCCCCCCCCCN1CC(C)OC(C)C1 (stereo not given)
AC50 [14]: 20.8 µM (active)
outcome [12]: inactive

Nc1ccc(N=Nc2ccccc2)cc1
AC50 [15]: 18.3 µM (active)
AC50 [16]: 25 µM (active)
outcome [17]: inactive
AC50 [13]: 10.6 µM (active)
AC50 [12]: 25 µM (active)

Nc1ccc(Cl)cc1N
outcome [13]: inactive
outcome [12]: inactive

CCOc1cccc(C2(N3CCN(c4ccccc4)CC3)CCC(C)CC2)c1 (stereo not given)
AC50 [15]: 13.7 µM (active)
AC50 [13]: 4.53 µM (active)
outcome [12]: inactive

[Cl-].[Cl-].[Hg+2]
AC50 [15]: 3.19 µM (active)
AC50 [4]: 11.6 µM (active)
AC50 [17]: 9.04 µM (active)
outcome [13]: inactive
AC50 [12]: 19.1 µM (active)
AC50 [5]: 12 µM (active)
AC50 [7]: 1.4 µM (active)
AC50 [9]: 9.07 µM (active)
AC50 [10]: 1.59 µM (active)

O=[N+]([O-])c1ccc(Oc2ccc(Cl)cc2Cl)cc1
outcome [9]: inactive

CCN(CC)CCO
outcome [15]: inactive

CC(C)COC(=O)c1ccccc1C(=O)OCC(C)C
outcome [17]: inactive

O=C(Oc1ccc(Br)cc1)N1CCN2CCC1CC2
AC50 [9]: 15 µM (active)

CC(C)(C)OOC(C)(C)CCC(C)(C)OOC(C)(C)C
outcome [15]: inactive

Cn1cc(-c2ccccc2)c(=O)c(-c2cccc(C(F)(F)F)c2)c1
outcome [17]: inactive

CC(C)(C)C(O)(CCc1ccc(Cl)cc1)Cn1cncn1 (stereo not given)
outcome [8]: inactive

O=C(N[C@H](c1ccccc1)[C@@H]1CN2CCC1CC2)c1c(Cl)ccc(C(F)(F)F)c1Cl
AC50 [15]: 50.6 µM (active)
AC50 [4]: 29.1 µM (active)
AC50 [13]: 37.5 µM (active)
AC50 [8]: 37.5 µM (active)
outcome [9]: inactive
